{"source": "PubChem BioAssay (NCATS)", "key": {"[1]": {"assay": "Cytometric Cell-Based qHTS for Inhibitors of the mTORC1 Signaling Pathway in MEF (Tsc2-/-, p53-/-) Cells (AID 2660);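 note: Tsc2 and p53 null MEFs carrying empty vector with compound for 24 h; percent of cells above a phospho-rpS6 to PI ratio cutoff in each well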", "in_short": "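Readout: Alexa-488 phospho-rpS6 (Ser235/236) intensity divided by PI intensity, thresholded against 7.5 nM rapamycin wells and reported as % positive cells. PI cell count served as the viability measure. Compound exposure was 24 hrs at 37 degree Celsius.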"}, "[2]": {"assay": "High Content Imaging Cell-Based qHTS for Inhibitors of the mTORC1 Signaling Pathway in MEF (Tsc2-/-, p53-/-) Cells (AID 2666)", "conditions": "at 38.3 µM (top of the series)", "in_short": "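Cells were plated, dosed with compound after 24 hrs, and incubated another 24 hrs at 37 degree Celsius. Fixed cells were immunostained for phospho-rpS6 Ser235/236 and counterstained, and the normalized signal was scored as % active cells against rapamycin and DMSO controls.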"}, "[3]": {"assay": "High Content Imaging Cell-Based qHTS for Inhibitors of the mTORC1 Signaling Pathway in MEF Cells (AID 2667)", "in_short": "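Immunofluorescence for rpS6 phosphorylation in MEFs of Tsc2-/-, p53-/- background rescued with WT Tsc2. Compound exposure lasted 24 hrs. Inhibition was scored against rapamycin-treated control wells.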"}, "[4]": {"assay": "Cytometry Cell-Based qHTS for Inhibitors of the mTORC1 Signaling Pathway in MEF cells (AID 2668);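 note: percent cells positive for phospho-rpS6 Ser235/236 relative to propidium iodide stain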", "in_short": "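WT MEFs (Tsc2-/-, p53-/- stably re-expressing WT Tsc2) in DMEM + 10% FBS received compounds 24 hrs after plating, for 24 hrs at 37 degree Celsius. Fixed cells stained with Alexa-488 anti-phospho-rpS6 Ser235/236 and propidium iodide; laser-scanning cytometry read-out.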"}, "[5]": {"molecular_target": "Ubiquitin carboxyl-terminal hydrolase 2 (Homo sapiens) (UniProt O75604)", "sequence (O75604 whole entry, looked up)": "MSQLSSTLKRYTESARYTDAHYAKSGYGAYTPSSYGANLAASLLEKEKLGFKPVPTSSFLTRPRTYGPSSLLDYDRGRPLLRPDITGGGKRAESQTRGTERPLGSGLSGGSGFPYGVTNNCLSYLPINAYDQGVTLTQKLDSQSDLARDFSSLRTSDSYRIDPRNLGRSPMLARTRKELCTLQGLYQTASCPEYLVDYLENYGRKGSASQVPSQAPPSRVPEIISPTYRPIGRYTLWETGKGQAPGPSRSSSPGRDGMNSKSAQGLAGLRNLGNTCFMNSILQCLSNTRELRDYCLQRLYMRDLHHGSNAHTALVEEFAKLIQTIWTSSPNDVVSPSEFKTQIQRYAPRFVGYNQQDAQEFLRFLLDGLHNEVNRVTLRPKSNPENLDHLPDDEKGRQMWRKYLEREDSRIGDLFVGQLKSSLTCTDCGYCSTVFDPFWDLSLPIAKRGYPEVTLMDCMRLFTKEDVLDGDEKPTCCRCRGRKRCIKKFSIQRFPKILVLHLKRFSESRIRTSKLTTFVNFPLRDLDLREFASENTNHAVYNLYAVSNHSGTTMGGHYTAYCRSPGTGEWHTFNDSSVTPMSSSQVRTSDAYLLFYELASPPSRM", "assay": "qHTS Validation Assay for Inhibitors of Ubiquitin-specific Protease USP2a Using CHOP2 as the Reporter (AID 463106)", "in_short": "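10nM USP2 core + cpd, 30min RT; add 25nM Ub-CHOP2/25nM substrate; 60min RT; FI 485/531nm. Buffer Tris pH 8.0, CaCl2, BME, CHAPS. Norm. to NEM = 100% inhibition; time-zero read flags fluorescent artifacts.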"}, "[6]": {"molecular_target": "DNA polymerase III PolC-type (Bacillus subtilis (strain 168)) (UniProt P13267)", "assay": "qHTS Validation Assay for the Inhibitors of DNA Replication in Gram-Positive Bacteria (AID 485295);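 note: PicoGreen fluorescence of double-stranded DNA made on primed circular M13 template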", "in_short": "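Reconstituted B. subtilis holoenzyme (Pol III, beta clamp, SSB, primase) was preincubated with compound at room temperature, then given single-stranded circular M13Gori plus dNTPs and NTPs. EDTA-containing PicoGreen stopped the reaction, and dsDNA product was read by fluorescence.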"}, "[7]": {"molecular_target": "Tumor susceptibility gene 101 protein (Homo sapiens) (UniProt Q99816)", "sequence (Q99816 whole entry, looked up, the tested form may be a part)": "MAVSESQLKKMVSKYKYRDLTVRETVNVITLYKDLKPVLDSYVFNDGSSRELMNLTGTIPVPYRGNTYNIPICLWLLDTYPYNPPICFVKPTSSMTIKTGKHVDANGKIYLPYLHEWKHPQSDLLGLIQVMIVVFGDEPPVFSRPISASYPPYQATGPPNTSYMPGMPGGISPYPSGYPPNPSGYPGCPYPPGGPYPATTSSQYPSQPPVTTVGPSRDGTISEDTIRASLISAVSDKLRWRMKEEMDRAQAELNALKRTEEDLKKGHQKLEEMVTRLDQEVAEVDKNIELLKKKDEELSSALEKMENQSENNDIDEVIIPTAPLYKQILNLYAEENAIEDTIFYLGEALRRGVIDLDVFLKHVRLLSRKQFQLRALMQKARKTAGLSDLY", "assay": "qHTS Validation Assay for Iinhibitors of HIV-1 Budding by Blocking the Interaction of PTAP/TSG101 (AID 485342; calls by dose curve)", "in_short": "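Tsg101 binding domain (10 uM final) in pH 7.5 HEPES/NaCl/Tween 20/EDTA/TCEP buffer was mixed with pin-transferred compounds, then FITC-labeled PTAP peptide (50 nM final) was added; after 20 min at r.t., fluorescence polarization was read.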"}, "[8]": {"molecular_target": "Beta-2 adrenergic receptor (Homo sapiens) (UniProt P07550)", "sequence (P07550 whole entry, looked up)": "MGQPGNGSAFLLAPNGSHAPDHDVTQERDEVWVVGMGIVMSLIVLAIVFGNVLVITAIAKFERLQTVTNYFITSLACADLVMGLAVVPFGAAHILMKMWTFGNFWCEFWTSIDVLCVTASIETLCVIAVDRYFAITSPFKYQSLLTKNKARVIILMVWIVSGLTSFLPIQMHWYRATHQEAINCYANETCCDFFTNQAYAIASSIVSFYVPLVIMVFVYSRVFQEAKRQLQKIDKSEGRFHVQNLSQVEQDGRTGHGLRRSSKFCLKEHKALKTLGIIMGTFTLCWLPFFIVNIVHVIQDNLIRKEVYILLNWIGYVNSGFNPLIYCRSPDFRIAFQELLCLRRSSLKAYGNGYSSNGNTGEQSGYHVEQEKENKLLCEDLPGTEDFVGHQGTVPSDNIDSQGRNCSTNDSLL", "assay": "qHTS validation assay of beta-arrestin-biased ligands of beta2-adrenergic receptor (AID 485366)", "in_short": "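Tango cells (recombinant beta2-AR with recombinant beta-arrestin; recruitment releases tTA driving luciferase) were treated with compounds titrated up to 46 microM for 18 hr at 37 degrees C. Luminescence gave %Activity, and concentration-response curves were curve-classified.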"}, "[9]": {"molecular_target": "Chromobox protein homolog 1 (Homo sapiens) (UniProt P83916)", "sequence (P83916 whole entry, looked up)": "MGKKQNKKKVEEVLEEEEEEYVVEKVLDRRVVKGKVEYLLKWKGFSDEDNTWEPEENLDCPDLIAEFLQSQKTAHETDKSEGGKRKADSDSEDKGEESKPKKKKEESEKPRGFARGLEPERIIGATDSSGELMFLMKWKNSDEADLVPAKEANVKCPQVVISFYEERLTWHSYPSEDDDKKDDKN", "assay": "qHTS Validation Assay for Inhibitors of HP1-beta Chromodomain Interactions with Methylated Histone Tails (AID 488953); note: potency is the fitted concentration of half-maximal effect; nearly all actives have a fitted effect of over 50% in size", "in_short": "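HP1-beta (50 nM) was preincubated 30 min at room temperature with biotinylated H3(1-18)K9me3 peptide (50 nM) in PBS pH 7.4, 0.01% Tween-20, then with compounds 30 min. AlphaScreen signal was read after streptavidin donor/nickel chelate acceptor beads (10 ug/mL final).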"}, "[10]": {"molecular_target": "D(1A) dopamine receptor (Homo sapiens) (UniProt P21728)", "sequence (P21728 whole entry, looked up)": "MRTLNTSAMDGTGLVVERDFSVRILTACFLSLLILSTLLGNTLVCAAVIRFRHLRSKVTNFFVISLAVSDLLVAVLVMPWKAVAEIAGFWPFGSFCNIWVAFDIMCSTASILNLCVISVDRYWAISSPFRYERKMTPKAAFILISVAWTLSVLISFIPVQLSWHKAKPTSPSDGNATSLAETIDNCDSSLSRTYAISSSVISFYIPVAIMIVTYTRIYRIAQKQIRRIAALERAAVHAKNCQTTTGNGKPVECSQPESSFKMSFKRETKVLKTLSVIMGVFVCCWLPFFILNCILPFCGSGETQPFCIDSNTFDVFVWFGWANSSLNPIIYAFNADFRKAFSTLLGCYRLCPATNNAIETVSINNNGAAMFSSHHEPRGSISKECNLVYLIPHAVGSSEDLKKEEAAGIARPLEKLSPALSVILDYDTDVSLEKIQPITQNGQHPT", "assay": "HTS Assay for Allosteric Agonists of the Human D1 Dopamine Receptor: Primary Screen for Agonists (AID 488981)", "in_short": "(§1)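 Calcium flux in an inducible, force-coupled HEK293 Trex D1 line (overnight at 30 C): agonist mode is the 180 s kinetic read after compound; potentiator mode is the following 180 s read after dopamine at EC20.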"}, "[11]": {"molecular_target": "D(1A) dopamine receptor (Homo sapiens) (UniProt P21728)", "assay": "HTS Assay for Allosteric Agonists of the Human D1 Dopamine Receptor: Primary Screen for Potentiators (AID 488982)", "in_short": "as §1"}, "[12]": {"assay": "Validation screen for small molecules that induce genotoxicity in human embryonic kidney (HEK293T) cells expressing luciferase-tagged ELG1 (AID 493106)", "in_short": "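HEK293T cells expressing luciferase-tagged ELG1 were exposed to compound or DMSO vehicle for 16 hr at 37 °C, 5% CO2. Genotoxic stress raises ELG1 levels, so increased luciferase signal after ONE-Glo addition and 30 min at room temperature marks hits.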"}, "[13]": {"assay": "qHTS for Inhibitors of Cell Surface uPA Generation: Validation Assay (AID 493164)", "in_short": "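RAW 264.7, 4000 cells/well, o/n plating; cpd 7-pt 1:5 dilution 2.45 nM–38.3 uM final; 18 h, 37 C/5% CO2; ATP-Lite, 5 s luminescence exposure.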"}, "[14]": {"molecular_target": "Peptidyl-prolyl cis-trans isomerase NIMA-interacting 1 (Homo sapiens) (UniProt Q13526)", "sequence (Q13526 whole entry, looked up)": "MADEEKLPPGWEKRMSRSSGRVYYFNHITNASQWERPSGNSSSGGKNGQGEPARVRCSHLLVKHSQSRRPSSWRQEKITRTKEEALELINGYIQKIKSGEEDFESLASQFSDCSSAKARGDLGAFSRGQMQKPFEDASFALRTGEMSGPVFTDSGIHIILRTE", "assay": "qHTS Validation Assay to Find Inhibitors of Pin1 (AID 504536; active = well fitted inhibition curve with a large enough effect in the polarisation, with a control signal flat, not every such curve was filed as active; the % refers to the polarisation)", "in_short": "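Fluorescence polarization competition: compounds (titration) displace HiFluor-488-labeled Pin1-1b peptide from Pin1 (0.3 uM final) in pH 7.5 HEPES buffer with DTT, 10 min at room temperature; %Activity normalized to no-enzyme wells, curves fitted.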"}, "[15]": {"molecular_target": "Phosphoglycerate kinase, glycosomal (Trypanosoma brucei brucei) (UniProt P07378)", "sequence (P07378 whole entry, looked up)": "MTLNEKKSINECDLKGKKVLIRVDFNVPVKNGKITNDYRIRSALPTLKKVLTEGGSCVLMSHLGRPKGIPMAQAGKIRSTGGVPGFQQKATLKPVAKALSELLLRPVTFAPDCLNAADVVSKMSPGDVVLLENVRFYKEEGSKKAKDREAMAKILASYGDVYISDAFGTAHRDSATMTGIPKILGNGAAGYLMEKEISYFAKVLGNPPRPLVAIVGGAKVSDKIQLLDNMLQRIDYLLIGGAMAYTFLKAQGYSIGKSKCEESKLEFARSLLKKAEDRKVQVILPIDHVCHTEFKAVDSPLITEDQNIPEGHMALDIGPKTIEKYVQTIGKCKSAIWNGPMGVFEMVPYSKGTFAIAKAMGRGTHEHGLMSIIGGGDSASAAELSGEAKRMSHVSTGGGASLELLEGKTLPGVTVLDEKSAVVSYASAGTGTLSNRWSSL", "assay": "qHTS Validation Assay to Find Inhibitors of Phosphoglycerate Kinase (AID 504547)", "in_short": "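Inhibition of the enzyme is judged by a Kinase-Glo Plus luminescent signal following a one-hour incubation at room temperature. Because 1,3-BPG is unstable, it is made in situ by GAPDH at 100nM final; no-PGK wells define the baseline.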"}, "[16]": {"molecular_target": "phosphoglycerate mutase (Leishmania major) (UniProt Q4Q090)", "sequence (Q4Q090 1-553)": "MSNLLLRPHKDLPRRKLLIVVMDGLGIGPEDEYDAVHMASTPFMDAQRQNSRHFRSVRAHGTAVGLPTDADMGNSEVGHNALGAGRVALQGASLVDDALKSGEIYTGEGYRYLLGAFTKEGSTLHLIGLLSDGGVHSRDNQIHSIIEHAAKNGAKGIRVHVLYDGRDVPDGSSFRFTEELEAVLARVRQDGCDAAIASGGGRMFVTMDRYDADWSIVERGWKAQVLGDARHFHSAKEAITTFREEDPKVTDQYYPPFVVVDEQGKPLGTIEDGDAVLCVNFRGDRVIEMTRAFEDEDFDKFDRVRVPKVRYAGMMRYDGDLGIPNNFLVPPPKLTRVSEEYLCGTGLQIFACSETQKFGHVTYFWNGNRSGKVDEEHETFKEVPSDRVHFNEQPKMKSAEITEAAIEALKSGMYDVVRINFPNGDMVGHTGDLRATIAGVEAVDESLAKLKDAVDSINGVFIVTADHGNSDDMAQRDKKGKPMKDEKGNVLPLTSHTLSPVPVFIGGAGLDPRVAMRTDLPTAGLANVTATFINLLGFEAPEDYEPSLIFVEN", "assay": "qHTS Validation Assay to Find Inhibitors of Phosphoglycerate Mutase (AID 504548)", "in_short": "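Lm PGAM 1.25nM final; 100 mM TEA pH 7.6, 5 mM MgCl2, 0.01% Tween-20; 45 min RT; Kinase-GloPlus, 10 min; end-point luminescence. Enzyme-free wells as negative controls.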"}, "[17]": {"assay": "qHTS for Inhibitors of ATXN expression: Validation (AID 588378)", "in_short": "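Luminescence from an ATXN2-FFLuc reporter in HEK293 cells served as read-out after 24 h compound treatment at 37 degrees C; CellTiter-Fluor fluorescence was recorded first to assess viability.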"}, "[18]": {"molecular_target": "Glutaminase kidney isoform, mitochondrial (Homo sapiens) (UniProt O94925)", "sequence (O94925 whole entry, looked up, canonical isoform)": "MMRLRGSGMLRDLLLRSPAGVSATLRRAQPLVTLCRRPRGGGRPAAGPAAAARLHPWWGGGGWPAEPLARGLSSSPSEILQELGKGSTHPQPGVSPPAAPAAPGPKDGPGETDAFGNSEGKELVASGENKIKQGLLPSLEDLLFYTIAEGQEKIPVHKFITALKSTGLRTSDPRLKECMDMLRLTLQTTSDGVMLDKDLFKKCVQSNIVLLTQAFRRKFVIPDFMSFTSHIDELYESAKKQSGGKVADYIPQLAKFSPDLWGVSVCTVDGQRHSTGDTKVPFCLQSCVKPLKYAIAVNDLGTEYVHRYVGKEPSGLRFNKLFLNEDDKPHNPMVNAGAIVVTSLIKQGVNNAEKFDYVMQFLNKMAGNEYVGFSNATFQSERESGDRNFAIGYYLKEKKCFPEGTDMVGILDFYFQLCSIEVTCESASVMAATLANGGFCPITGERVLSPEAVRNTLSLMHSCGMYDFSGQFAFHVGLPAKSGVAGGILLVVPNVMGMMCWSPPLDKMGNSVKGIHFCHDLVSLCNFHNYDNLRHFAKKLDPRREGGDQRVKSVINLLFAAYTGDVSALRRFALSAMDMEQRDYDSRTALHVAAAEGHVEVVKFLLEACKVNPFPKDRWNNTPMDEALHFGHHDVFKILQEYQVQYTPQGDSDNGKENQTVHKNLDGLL", "assay": "qHTS for Inhibitors of Glutaminase (GLS): LOPAC Validation (AID 624146)", "in_short": "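Human kidney-isoform GLS in 45 mM KH2PO4 pH 8.2, 0.02% Tween-20, with compound, started with 1mM L-Glutamine (added stock). Glutamate oxidase/HRP/Amplex red coupled fluorescence read at start and after 30 min at RT.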"}, "[19]": {"assay": "qHTS of Trypanosoma Brucei Inhibitors: LOPAC Validation (AID 624147)", "in_short": "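ADP (130 uM final) triggers the TbPYK reaction after compound addition; incubation is 45 min at room temperature. Kinase-Glo Plus is then added and luminescence imaged. Normalized data are fitted to concentration-effect curves.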"}, "[20]": {"molecular_target": "Glucagon-like peptide 1 receptor (Homo sapiens) (UniProt P43220)", "sequence (P43220 whole entry, looked up)": "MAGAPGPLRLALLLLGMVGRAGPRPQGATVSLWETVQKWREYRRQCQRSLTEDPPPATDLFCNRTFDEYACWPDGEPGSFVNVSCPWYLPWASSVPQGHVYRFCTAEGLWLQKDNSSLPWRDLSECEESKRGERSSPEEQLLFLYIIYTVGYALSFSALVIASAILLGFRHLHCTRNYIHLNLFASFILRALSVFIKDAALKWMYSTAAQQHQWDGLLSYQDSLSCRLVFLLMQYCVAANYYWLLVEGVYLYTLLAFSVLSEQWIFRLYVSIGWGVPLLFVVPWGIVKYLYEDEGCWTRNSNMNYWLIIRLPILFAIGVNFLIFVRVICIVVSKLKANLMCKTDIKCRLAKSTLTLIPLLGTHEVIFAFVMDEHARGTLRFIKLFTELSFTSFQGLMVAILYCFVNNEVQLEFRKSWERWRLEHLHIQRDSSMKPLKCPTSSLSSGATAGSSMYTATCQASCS", "assay": "qHTS of GLP-1 Receptor Agonists: LOPAC Validation (AID 624148)", "in_short": "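Agonism scored as increased luciferase luminescence driven by cAMP in HEK293 clones carrying GLP-1R. Cells settled 12 hours, received compound for 4-6 hr at 37 deg C, 5% CO2, and were read after 12 min detection reagent at RT.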"}, "[21]": {"assay": "qHTS of Nrf2 Activators: LOPAC Validation (AID 624149)", "in_short": "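AREc32 cells carrying an ARE-driven firefly luciferase were grown overnight in OPTI-MEM with 5% FBS, then exposed to compounds for 24 hr at 37 deg C. Luciferase signal was read after 30 min with Steady-Glo at RT.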"}, "[22]": {"assay": "HTS Assay for Allosteric Antagonists of the Human D2 Dopamine Receptor: Hit Validation in HTRF (AID 624455)", "in_short": "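Hits were examined in an HTRF assay using cells stably expressing the D1 dopamine receptor, scoring inhibition of the D1-mediated response. The preceding primary screen tracked calcium flux after an EC80 dopamine addition in force-coupled, inducible Hek293 Trex D2 cells.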"}, "[23]": {"molecular_target": "Arylsulfatase A (Homo sapiens) (UniProt P15289)", "sequence (P15289 whole entry, looked up)": "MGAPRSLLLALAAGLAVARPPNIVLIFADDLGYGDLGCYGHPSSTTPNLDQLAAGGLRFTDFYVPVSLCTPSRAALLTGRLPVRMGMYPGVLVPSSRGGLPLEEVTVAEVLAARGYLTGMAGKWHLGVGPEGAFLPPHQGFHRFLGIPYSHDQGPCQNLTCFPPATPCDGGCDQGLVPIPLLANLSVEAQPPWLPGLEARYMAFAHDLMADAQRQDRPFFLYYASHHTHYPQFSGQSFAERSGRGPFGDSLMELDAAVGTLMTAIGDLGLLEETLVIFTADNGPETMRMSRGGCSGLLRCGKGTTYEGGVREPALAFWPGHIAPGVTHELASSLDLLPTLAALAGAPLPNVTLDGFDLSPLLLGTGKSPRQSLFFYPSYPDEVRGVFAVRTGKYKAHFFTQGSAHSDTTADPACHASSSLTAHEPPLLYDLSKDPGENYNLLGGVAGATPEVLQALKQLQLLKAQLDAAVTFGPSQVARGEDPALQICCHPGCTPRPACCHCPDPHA", "assay": "qHTS screen for enhancers of Arylsulfatase A (ASA1): LOPAC Validation Assay (AID 720538)", "in_short": "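SV40-transformed skin fibroblasts from an MLD patient (ASA-I179S) were treated with compounds for 48h at 37 degree C, then lysed with 0.5mM pNCS final substrate for 14h at room temperature; NaOH stop, fluorescence read (Ex=525 nm; Em=598 nm).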"}, "[24]": {"assay": "qHTS for compounds that reverse cellular toxicity of Amyloid beta (A-beta) peptide in yeast: LOPAC Validation Assay (AID 720559)", "in_short": "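Yeast cells expressing toxic A-beta were combined with pinned compounds in growth medium and incubated 48 hr at 30 C. Growth was read as absorbance at 600 nm and normalized to DMSO and to an equimolar FeCl3/clioquinol positive control.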"}, "[25]": {"assay": "qHTS for Activators of Parkin Expression: LOPAC Validation Assay (NLuc Reporter) (AID 720572)", "in_short": "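Parkin promoter-driven FLuc/NLuc neuronal reporter cells; 24 h plating, 7-pt dose response, 24 h at 37 C/5% CO2; FLuc then NanoLuc reagent, 10 min each, luminescence; DMSO/positive control normalized.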"}}, "note": "Inconclusive results are not listed. Where a call stands in place of a potency, no number is given. Calls of active or inactive are those of the source. Unless noted, calls come from the whole dose curve; as a rule, active = well fitted curve in the direction sought with a large enough effect; inconclusive = small, poorly fitted or top-dose-only effect, or another doubt; inactive = no such curve, though single readings can be large; an effect the other way counts as inactive or inconclusive."}
{"molecule": "CCc1ccc(/C=C2/SC(=S)NC2=O)cc1", "values": [{"measurement": "outcome", "setting": "[1]", "value": "inactive"}, {"measurement": "outcome", "setting": "[2]", "value": "inactive"}, {"measurement": "Potency", "setting": "[3]", "value": "inactive"}, {"measurement": "Potency", "setting": "[4]", "value": "inactive"}, {"measurement": "Potency", "setting": "[5]", "value": "inactive"}, {"measurement": "Potency", "setting": "[6]", "value": "inactive"}, {"measurement": "outcome", "setting": "[7]", "value": "inactive"}, {"measurement": "outcome", "setting": "[8]", "value": "inactive"}, {"measurement": "Potency", "setting": "[9]", "value": "12.6 µM (active)"}, {"measurement": "outcome", "setting": "[10]", "value": "inactive"}, {"measurement": "outcome", "setting": "[11]", "value": "inactive"}, {"measurement": "Potency", "setting": "[12]", "value": "inactive"}, {"measurement": "outcome", "setting": "[13]", "value": "inactive"}, {"measurement": "Potency", "setting": "[14]", "value": "inactive"}, {"measurement": "Potency", "setting": "[15]", "value": "inactive"}, {"measurement": "outcome", "setting": "[16]", "value": "inactive"}, {"measurement": "Potency", "setting": "[17]", "value": "inactive"}, {"measurement": "Potency", "setting": "[18]", "value": "inactive"}, {"measurement": "outcome", "setting": "[19]", "value": "inactive"}, {"measurement": "outcome", "setting": "[20]", "value": "inactive"}, {"measurement": "outcome", "setting": "[21]", "value": "inactive"}, {"measurement": "outcome", "setting": "[22]", "value": "inactive"}, {"measurement": "Potency", "setting": "[23]", "value": "15.1 µM (active)"}, {"measurement": "outcome", "setting": "[24]", "value": "inactive"}, {"measurement": "outcome", "setting": "[25]", "value": "inactive"}]}
